Compound activity as filed in PubChem BioAssay.
An excerpt weighted towards active compounds, which were near 0.28% of everything screened.
mcGAS inh: cyclic GMP-AMP synthase inhibitors, mouse, primary biochemical chemiluminescence | recombinant cGAS, Kinase-Glo ATP depletion luminescence | AID 1259399, 2018 | inhibition, % at 12.5 µM | 160,000 compounds, 0.15% hits;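 note: 0% = negative control wells and 100% = reference inhibitor with no enzyme activity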
hcGAS lum: Primary biochemical luminescence assay for human cyclic GMP-AMP synthase inhibitors; inhibition, % at 12.5 µM; 290,000 compounds, 0.081% hits; AID 1259398, 2018; recombinant h-cGAS, ATP depletion, Kinase-Glo luminescence;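 note: 0% = vehicle reaction and 100% = reaction without DNA for no activity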
Target sequence (Q8N884 whole entry, looked up): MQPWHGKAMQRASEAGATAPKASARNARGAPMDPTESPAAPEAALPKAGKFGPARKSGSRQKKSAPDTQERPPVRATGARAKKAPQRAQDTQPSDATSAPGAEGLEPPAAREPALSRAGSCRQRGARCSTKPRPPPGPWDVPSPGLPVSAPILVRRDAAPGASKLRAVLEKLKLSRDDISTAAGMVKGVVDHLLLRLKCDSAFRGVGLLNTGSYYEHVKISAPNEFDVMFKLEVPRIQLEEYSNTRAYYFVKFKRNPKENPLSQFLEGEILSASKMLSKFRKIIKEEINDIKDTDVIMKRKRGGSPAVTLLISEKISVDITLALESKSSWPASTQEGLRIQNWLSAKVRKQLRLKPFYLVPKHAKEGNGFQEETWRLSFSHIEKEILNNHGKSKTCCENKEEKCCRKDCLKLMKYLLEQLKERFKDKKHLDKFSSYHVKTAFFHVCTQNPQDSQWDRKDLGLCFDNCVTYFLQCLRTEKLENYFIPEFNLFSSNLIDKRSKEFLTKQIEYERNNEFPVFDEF
NPYLR7 ag: agonists of mosquito NPYLR7 receptor, primary screen, cell-based, Aedes aegypti, calcium fluorescence, mosquito biting behavior. Aedes aegypti neuropeptide Y-like receptor 7 (NPYLR7). HEK293T NPYLR7/Galpha15, GCaMP6s calcium fluorescence. activation, % at 10 µM. 270,000 compounds, 0.15% hits; in the data active = activation above about 40%;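 note: 0% = vehicle and 100% = reference agonist at the receptor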
Starred values were filed as active, the others as inactive; ! = not confirmed by another sample. Cut-off read from the data, not from the text of the source, unless noted: active = inhibition above about 40%; inactive = the rest.

How did CCCCC[C@@H](O)[C@H]1C(=O)O[C@H](C)[C@@H](O)/C=C/C=C/C=C/C=C/C=C(\C)[C@@H](O)[C@H](O)[C@H](O)C[C@H](O)C[C@H](O)C[C@H](O)C[C@H](O)C[C@@H]1O do in these assays?
mcGAS inh: -3.2; hcGAS lum: 0.3; NPYLR7 ag: -8.5

Results for Cc1ccc(/C=C2\C(=O)NC(=O)N(c3ccc(Cl)cc3)C2=O)o1 ?
mcGAS inh: 0.0; hcGAS lum: 2.4; NPYLR7 ag: 13.2

How did CC[C@@]1(O)C[C@H](O[C@H]2C[C@H](N(C)C)[C@H](O)[C@H](C)O2)c2c(cc3c(c2O)C(=O)c2c(O)cccc2C3=O)[C@H]1C(=O)OC do in these assays?
hcGAS lum: 71.9*; NPYLR7 ag: 34.3

How did Cc1ccccc1-n1cc(C2=CCN(CCN3CCCCC3)CC2)cn1 do in these assays?
hcGAS lum: -7.9; NPYLR7 ag: 10.4

What do the screens show for `O=c1c2c3c(sc2nc(SCCS(=O)(=O)F)n1-c1ccccc1)CCCC3`?
mcGAS inh: -4.8; hcGAS lum: -4.0; NPYLR7 ag: -4.1

Results for Clc1ccc(C[N+]23CCN(CC2)CC3)c(Cl)c1 ?
hcGAS lum: 8.0; NPYLR7 ag: -2.2

Results for O=[N+]([O-])c1cc(O)c(O)c([N+](=O)[O-])c1 ?
mcGAS inh: 8.3; hcGAS lum: 2.8; NPYLR7 ag: -5.8

How did Nc1c2c(nc3sc4c(c13)CCCC4)CCCCC2 do in these assays?
mcGAS inh: -5.6; hcGAS lum: -7.7; NPYLR7 ag: 42.4*

How did O=[N+]([O-])c1ccc(O)c([N+](=O)[O-])c1 do in these assays?
hcGAS lum: 72.1*; NPYLR7 ag: -28.2

How did O=C1N=c2ccccc2=CC1=Cc1c(O)[nH]c(=S)[nH]c1=O do in these assays?
hcGAS lum: 1.9; NPYLR7 ag: -6.0

How did O=[N+]([O-])c1ccc(O)c(Cl)c1 do in these assays?
hcGAS lum: 1.8; NPYLR7 ag: 6.4

Results for CC(C)(C)c1nn(C(C)(C)C)c2c1C(c1ccsc1)SCC(=O)N2CC(=O)N1CCCC1 (stereo not given) ?
mcGAS inh: -8.6; hcGAS lum: -8.8; NPYLR7 ag: 3.5

What do the screens show for `Cc1cc(C)cc(N2C(=O)NC(=O)/C(=C\c3ccco3)C2=O)c1`?
mcGAS inh: 6.7; hcGAS lum: 5.4; NPYLR7 ag: -7.9

How did O=C1OC(c2c(O)[nH]c(=O)[nH]c2=O)c2ccccc21 (stereo not given) do in these assays?
hcGAS lum: 7.1; NPYLR7 ag: 0.6

How did CN1C2CCC1CC1(C2)C(C#N)(C#N)C1(C#N)C#N do in these assays?
hcGAS lum: -1.5; NPYLR7 ag: -1.2

How did CON(C)S(=O)(=O)c1ccc(Cn2nc(C(=O)Nc3ccccc3-n3cccc3)c3ccccc32)cc1 do in these assays?
mcGAS inh: -3.6; hcGAS lum: -6.8; NPYLR7 ag: 11.6

Results for Cn1ccnc1CN1C[C@@H]2[C@@H]3CC[C@@H](C3)[C@@H]2C1 ?
mcGAS inh: -11.7; hcGAS lum: -5.2; NPYLR7 ag: 11.0

Results for N#Cc1c(O)c(Cl)c(Cl)c(C#N)c1Cl ?
mcGAS inh: 54.8*; hcGAS lum: 30.5; NPYLR7 ag: 3.7

What do the screens show for `CCNC(=O)[C@H]1O[C@@H](n2cnc3c(N)ncnc32)C(O)[C@H]1O` (stereo not given in full)?
mcGAS inh: -2.7; hcGAS lum: -1.3; NPYLR7 ag: 190.6*

How did O=[N+]([O-])c1cc(Cl)ccc1Cl do in these assays?
mcGAS inh: -2.1; hcGAS lum: -0.4; NPYLR7 ag: 8.7

Results for O=[N+]([O-])c1cc([As](=O)(O)O)ccc1O ?
hcGAS lum: 83.4*!; NPYLR7 ag: -9.0

Results for CC[C@@]1(O)C[C@H](O[C@H]2C[C@H](N(C)C)[C@H](O)[C@H](C)O2)c2c(cc3c(c2O)C(=O)c2c(O)ccc(O)c2C3=O)[C@H]1C(=O)OC ?
hcGAS lum: 43.7*; NPYLR7 ag: 9.0

Results for CCc1noc(CC2CCOC3(CCNCC3)C2)n1 (stereo not given) ?
mcGAS inh: -0.5; hcGAS lum: 0.1

Results for CC1CC(=O)CC2CCC3C4CCC(O)C4(C)CCC3C12C (stereo not given) ?
hcGAS lum: -4.5; NPYLR7 ag: 9.2

Results for CNC(=O)Oc1c(Br)cc2sc(=O)oc2c1Br ?
mcGAS inh: 98.4*; hcGAS lum: -3.8; NPYLR7 ag: 5.3

How did O=C1NC(=O)N(Cc2ccccc2)C(=O)C1=Cc1ccco1 do in these assays?
hcGAS lum: -4.8; NPYLR7 ag: -6.4

How did O=C1C=C2C(=CCOC2O)O1 (stereo not given) do in these assays?
mcGAS inh: 106.1*; hcGAS lum: 88.2*

How did CC[C@@]1(O)C[C@H](O)c2c(cc3c(c2O)C(=O)c2c(O)ccc(O)c2C3=O)[C@H]1C(=O)OC do in these assays?
hcGAS lum: -6.0; NPYLR7 ag: -12.9

How did O=C1NC(=O)N(c2ccc(Cl)cc2)C(=O)/C1=C/c1ccc([N+](=O)[O-])o1 do in these assays?
mcGAS inh: 47.1*; hcGAS lum: 32.4; NPYLR7 ag: 3.4

How did CCCC12CN3CC(CCC)(CN(C1)C3c1cccnc1)C2O (stereo not given) do in these assays?
mcGAS inh: -3.5; hcGAS lum: -5.1
